Data from PubChem BioAssay (EPA / NIEHS).
Calls of active or inactive are those of the source. How the source made its calls: active means hit-call score of the fitted dose curve at least 0.9, where 1 is the maximum; inactive means score below 0.9.

Columns and labels:
[1] = ATG_CMV_CIS: Attagene CIS-FACTORIAL HepG2 Assay for human CMV (Internal Marker) (AID 2282928); conditions: HepG2 CMV promoter reporter, transcription factor profiling; actives raise or lower the signal;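 further: endpoint acts as a background internal control marker rather than a target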
Summary of the method: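 Cell system: HepG2, transiently transfected multiple reporter units under cis promoters. Exposure: 24 h. Detection: RT-PCR, FAM labeling, HpaI digestion, capillary electrophoresis. Analysis: bidirectional, DMSO baseline.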

[2] = ATG_DR4_LXR_CIS: Attagene CIS-FACTORIAL HepG2 Assay for human Liver X Receptor (LXR), DR4 submotif (AID 2282929); conditions: HepG2 Attagene DR4 cis-reporter, mRNA transcription; AC50: actives raise or lower the signal unless noted; outcome: actives raise or lower the signal unless noted
Summary of the method: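 HepG2 cells were transiently transfected with multiple cis-regulated reporter units and dosed for 24 hours. The DR4 reporter mRNA was quantified by RT-PCR, 6-FAM labelling and capillary electrophoresis. Bidirectional fits used DMSO as baseline.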

[3] = target: Aryl hydrocarbon receptor (Homo sapiens) (UniProt P35869); assay: ATG_Ahr_CIS: Attagene CIS-FACTORIAL HepG2 Assay for human Aryl Hydrocarbon Receptor (Ahr) (AID 2282930); conditions: HepG2 AhR cis-factorial reporter transcription; actives raise or lower the signal
Summary of the method: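 Reporter mRNA levels, quantified by RT-PCR and fluorescent capillary electrophoresis, reflect endogenous AhR transcriptional activity in HepG2 cells carrying transfected cis-promoter reporter constructs. Readout at 24 h post-dose; gain or loss fitted against DMSO baseline.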

[4] = ATG_AP_1_CIS: Attagene CIS-FACTORIAL HepG2 Assay for human Activator Protein 1 (AP-1) (AID 2282931); conditions: HepG2 Attagene cis-factorial AP-1 reporter mRNA; actives raise or lower the signal
Summary of the method: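 HepG2 cells transiently transfected with cis-element-driven reporter transcription units, dosed for 24 hours. Reporter mRNA measured by RT-PCR, 6-FAM labelling, HpaI digestion and capillary electrophoresis. Bidirectional fitting against DMSO baseline.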

[5] = ATG_AP_2_CIS: Attagene CIS-FACTORIAL HepG2 Assay for human Activator Protein 2 (AP-2) (AID 2282932); conditions: HepG2 AP-2 cis-reporter, Attagene transcription factor profiling; AC50: actives raise or lower the signal unless noted; outcome: actives raise or lower the signal unless noted
Summary of the method: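 Step one: transient transfection of HepG2 with reporter transcription units. Step two: 24 h chemical exposure. Step three: RNA extraction, RT-PCR, labelled fragment analysis by capillary electrophoresis; DMSO serves as baseline.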

[6] = ATG_BRE_CIS: Attagene CIS-FACTORIAL HepG2 Assay for human Bone Morphogenetic Protein (BMP) Response Element (BRE) (AID 2282933); conditions: HepG2 BMP response element reporter, Attagene transcription factor profiling; actives raise or lower the signal
Summary of the method: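 A HepG2 multiplex reporter system measured inducible reporter mRNA 24 h post-dosing. Detection: RT-PCR, 6-FAM primer extension, HpaI digestion, capillary electrophoresis. Activity fitted bidirectionally relative to DMSO.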

[7] = target: Transcription factor E2F1 (Homo sapiens) (UniProt Q01094); assay: ATG_E2F_CIS: Attagene CIS-FACTORIAL HepG2 Assay for human E2F Transcription Factor 1 (AID 2282935); conditions: HepG2 Attagene cis-reporter, E2F reporter RNA transcripts; actives raise or lower the signal
Summary of the method: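 Total RNA from 24 h-treated, reporter-transfected HepG2 cells undergoes DNase I treatment, oligo(dT) reverse transcription, PCR and 6-FAM primer extension before capillary electrophoresis.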

[8] = ATG_E_Box_CIS: Attagene CIS-FACTORIAL HepG2 Assay for human Enhancer Box (E-box) (AID 2282936); conditions: HepG2 E-box cis-reporter transcription, actives raise or lower the signal
Summary of the method: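 DMSO served as negative control and baseline for bidirectional fitting. Human hepatoma HepG2 cells, transiently transfected with cis-reporter constructs, were dosed 24 h; reporter mRNA read by RT-PCR and capillary electrophoresis.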

[9] = ATG_M_61_CIS: Attagene CIS-FACTORIAL HepG2 Assay for M61 Transcription Factor (Internal Marker) (AID 2282937); conditions: HepG2 Attagene CIS-FACTORIAL M61 internal marker reporter; actives raise or lower the signal
Summary of the method: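 HepG2 cells transiently transfected with multiplexed cis-promoter reporter units reporting endogenous transcription factor activity, measured 24 h after dosing. Reporter mRNA quantified by RT-PCR and capillary electrophoresis; bidirectional fit against DMSO baseline.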

[10] = target: Retinoic acid receptor alpha (Homo sapiens) (UniProt P10276); assay: ATG_DR5_RAR_CIS: Attagene CIS-FACTORIAL HepG2 Assay for human Retinoic Acid Receptor Alpha (RARE), DR5 submotif (AID 2282934); conditions: HepG2 Attagene cis-factorial RARE DR5 reporter, mRNA; actives raise or lower the signal;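 on AC50: reporter responds to endogenous RAR alpha beta and gamma in HepG2 not RARA alone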
Summary of the method: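 Reporter transcripts from a DR5-regulated unit, measured via RT-PCR plus capillary electrophoresis, reflect endogenous RAR activity in transiently transfected human HepG2 liver cells. Exposure lasted 24 h; gain or loss of signal scored against DMSO.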

Measured: AC50

Sequence of Transcription factor E2F1 (Homo sapiens) (Q01094 whole entry, looked up): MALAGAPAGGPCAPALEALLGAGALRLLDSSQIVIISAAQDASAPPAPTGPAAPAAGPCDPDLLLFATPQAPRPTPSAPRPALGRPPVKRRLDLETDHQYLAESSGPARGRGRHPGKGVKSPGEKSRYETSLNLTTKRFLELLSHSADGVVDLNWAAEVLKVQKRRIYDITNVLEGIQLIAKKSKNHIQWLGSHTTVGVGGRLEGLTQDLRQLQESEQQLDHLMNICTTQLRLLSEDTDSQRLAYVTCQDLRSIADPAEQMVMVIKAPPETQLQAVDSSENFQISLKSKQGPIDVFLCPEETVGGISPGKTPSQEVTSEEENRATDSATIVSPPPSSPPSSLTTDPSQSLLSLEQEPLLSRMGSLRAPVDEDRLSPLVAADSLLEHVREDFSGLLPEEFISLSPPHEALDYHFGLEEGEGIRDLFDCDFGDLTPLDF
Sequence of Aryl hydrocarbon receptor (Homo sapiens) (P35869 whole entry, looked up): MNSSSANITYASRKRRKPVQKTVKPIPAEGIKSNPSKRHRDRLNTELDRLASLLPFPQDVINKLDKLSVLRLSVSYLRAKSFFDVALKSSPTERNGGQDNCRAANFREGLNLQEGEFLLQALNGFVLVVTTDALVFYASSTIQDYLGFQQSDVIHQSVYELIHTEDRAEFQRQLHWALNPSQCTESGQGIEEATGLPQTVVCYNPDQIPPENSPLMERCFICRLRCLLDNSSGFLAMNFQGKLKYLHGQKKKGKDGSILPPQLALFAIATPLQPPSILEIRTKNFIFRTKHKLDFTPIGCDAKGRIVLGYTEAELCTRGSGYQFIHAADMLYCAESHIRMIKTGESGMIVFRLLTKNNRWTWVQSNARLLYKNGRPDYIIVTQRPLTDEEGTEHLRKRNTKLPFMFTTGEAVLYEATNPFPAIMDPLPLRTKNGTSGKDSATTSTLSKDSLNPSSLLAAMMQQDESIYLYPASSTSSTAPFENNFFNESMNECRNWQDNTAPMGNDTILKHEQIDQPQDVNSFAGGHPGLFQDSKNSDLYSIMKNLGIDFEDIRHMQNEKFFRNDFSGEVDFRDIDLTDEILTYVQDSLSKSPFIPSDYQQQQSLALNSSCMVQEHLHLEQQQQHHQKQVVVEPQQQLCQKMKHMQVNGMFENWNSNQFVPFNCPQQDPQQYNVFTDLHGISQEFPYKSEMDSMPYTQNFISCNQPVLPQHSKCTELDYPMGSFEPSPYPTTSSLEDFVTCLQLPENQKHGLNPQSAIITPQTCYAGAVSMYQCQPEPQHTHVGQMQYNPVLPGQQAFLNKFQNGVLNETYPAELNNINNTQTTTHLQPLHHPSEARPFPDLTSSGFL
Sequence of Retinoic acid receptor alpha (Homo sapiens) (P10276 whole entry, looked up): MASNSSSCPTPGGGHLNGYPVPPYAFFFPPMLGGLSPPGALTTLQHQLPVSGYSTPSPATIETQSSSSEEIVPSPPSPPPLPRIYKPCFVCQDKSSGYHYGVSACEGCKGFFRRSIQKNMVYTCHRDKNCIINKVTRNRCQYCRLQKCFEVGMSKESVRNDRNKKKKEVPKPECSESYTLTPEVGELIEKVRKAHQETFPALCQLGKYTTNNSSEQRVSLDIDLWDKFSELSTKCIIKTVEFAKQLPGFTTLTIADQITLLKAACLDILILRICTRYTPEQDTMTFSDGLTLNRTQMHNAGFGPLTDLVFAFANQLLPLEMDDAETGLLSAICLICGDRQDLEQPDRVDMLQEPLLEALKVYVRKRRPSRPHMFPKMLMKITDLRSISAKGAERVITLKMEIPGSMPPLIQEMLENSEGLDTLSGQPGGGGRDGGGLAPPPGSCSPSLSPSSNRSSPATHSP

NS(=O)(=O)O
not listed: [10]
inactive: all other assays above

CCC(=O)C=Cc1ccc(OC)cc1
active: [2] 68.2 µM
not listed: [4]
inactive: all other assays above

Cc1cc(=O)oc2cc(O)ccc12
not listed: [10]
inactive: all other assays above

Clc1ccc2c(Cl)ccnc2c1
active: [1] 57.3 µM | [3] 19.8 µM | [6] 65.6 µM
not listed: [4]
inactive: all other assays above

C[N+](C)(CCCNS(=O)(=O)CCC(F)(F)C(F)(F)C(F)(F)C(F)(F)C(F)(F)C(F)(F)F)CC(=O)[O-]
active: [3] 0.0224 µM
not listed: [4]
inactive: all other assays above

CCCCCCCCCCCC[N+](C)(C)CCCCCCCCCCCC
active: [1] 182 µM | [5] 168 µM
not listed: [4]
inactive: all other assays above

CCCCCCCC(OC)OC
not listed: [4]
inactive: all other assays above

CCCCCCCCCCCC(=O)NCCCN(C)C
active: [6] 17.6 µM
not listed: [4]
inactive: all other assays above

C=CC(=O)OCCN(CC)CC
active: [1] 63.2 µM | [2] 26.6 µM | [3] 65.6 µM | [8] 37 µM
inactive: [5] | [6] | [10] | [7]

CS(=O)(=O)c1ccc([C@@H](CC2CCCC2)C(=O)Nc2cnccn2)cc1Cl
active: [1] 136 µM | [2] 29.1 µM | [3] 68.4 µM | [6] 127 µM
not listed: [4]
inactive: all other assays above

CCO[Si](C)(C)OCC
not listed: [4]
inactive: all other assays above

CC(=O)CC(C)C
not listed: [4]
inactive: all other assays above

FC(F)(F)C(F)(F)C(F)(F)C(F)(F)I
inactive: all assays above

CCOC(=O)c1nc(C(Cl)(Cl)Cl)n(-c2ccc(Cl)cc2Cl)n1
active: [1] 29.6 µM | [2] 48.5 µM | [5] 25.3 µM | [7] 181 µM
not listed: [4]
inactive: all other assays above

O=C(O)CCC(F)(F)C(F)(F)C(F)(F)C(F)(F)C(F)(F)F
not listed: [4]
inactive: all other assays above

CN(CCO)S(=O)(=O)C(F)(F)C(F)(F)C(F)(F)C(F)(F)C(F)(F)C(F)(F)C(F)(F)C(F)(F)F
not listed: [4]
inactive: all other assays above

Cc1cncc(C)c1
not listed: [4] | [9]
inactive: all other assays above

CC(=O)Nc1ccc(O)cc1
not listed: [4]
inactive: all other assays above

CC(C)(c1ccc(Oc2ccc(N)cc2)cc1)c1ccc(Oc2ccc(N)cc2)cc1
not listed: [4]
inactive: all other assays above

O=C(c1ccccc1)c1ccccc1
not listed: [4]
inactive: all other assays above

COC(=O)CC(C(C)=O)C(=O)OC (stereo not drawn)
not listed: [4]
inactive: all other assays above

CNNCc1ccc(C(=O)NC(C)C)cc1
not listed: [10]
inactive: all other assays above

COCC1CCC(CO)CC1 (stereo not drawn)
not listed: [4] | [9]
inactive: all other assays above

FC(F)(F)N1C(F)(F)C(F)(F)OC(F)(F)C1(F)F
not listed: [4] | [9]
inactive: all other assays above

c1cc[nH]c1
not listed: [4]
inactive: all other assays above

Cn1sccc1=O
inactive: [3] | [5] | [7] | [9]
active: [1] 190 µM | [2] 74.2 µM | [6] 34.7 µM | [10] 168 µM | [8] 72.4 µM

O=C1c2ccc(O)c(O)c2C(=O)c2c(O)ccc(O)c21
active: [1] 4.28 µM | [3] 0.0722 µM | [8] 6.45 µM
not listed: [4]
inactive: all other assays above

Cc1ccc2ccc3ccc(C)cc3c2c1
active: [3] 50.6 µM
not listed: [4]
inactive: all other assays above

Nc1cc(Cl)c(-c2cc(Cl)c(N)cc2Cl)cc1Cl
active: [1] 2.08 µM | [2] 2.65 µM | [6] 21 µM
not listed: [4] | [9]
inactive: all other assays above

Cc1ccc(N=Nc2c(O)ccc3ccccc23)c(C)c1
active: [3] 0.36 µM | [4] 5.87 µM
not listed: [2] | [9]
inactive: all other assays above

O=c1cc(-c2ccccc2)oc2ccc3ccccc3c12
inactive: [1] | [2] | [5] | [6] | [7] | [8]

CC(C)CCOCCC(C)C
not listed: [2]
inactive: all other assays above

C=CC(=O)OCCC(F)(F)C(F)(F)C(F)(F)C(F)(F)C(F)(F)C(F)(F)F
not listed: [2] | [9]
inactive: all other assays above

COC(=O)C(F)(F)C(F)(F)C(F)(F)F
not listed: [2]
inactive: all other assays above

CCCCc1ccc2ccccc2c1S(=O)(=O)O
not listed: [2] | [4]
inactive: all other assays above

CCOC(=O)CN[C@@H](C(=O)N1CC[C@H]1C(=O)NCc1ccc(/C(N)=N/O)cc1)C1CCCCC1
not listed: [2]
inactive: all other assays above

O=C1OC(=O)c2cc(-c3ccc4c(c3)C(=O)OC4=O)ccc21
not listed: [2]
inactive: all other assays above

CCCCCCCCCCCCCCC
not listed: [3] | [4]
inactive: all other assays above

CCCCCCCCCCCCCC[n+]1ccccc1
active: [4] 0.252 µM | [5] 19.8 µM | [6] 1.22 µM
not listed: [2]
inactive: all other assays above

CC=O
not listed: [2]
inactive: all other assays above

O=C1NS(=O)(=O)c2ccccc21
not listed: [3]
inactive: all other assays above

CCCCC=O
not listed: [3] | [10]
inactive: all other assays above

CCCCCCC(C)(C)C(=O)O
active: [4] 137 µM
not listed: [2]
inactive: all other assays above

c1cc2cccc3c4cccc5cccc(c(c1)c23)c54
active: [3] 17.6 µM
not listed: [2]
inactive: all other assays above

Cc1ccccc1OCC(=O)O
not listed: [2] | [4]
inactive: all other assays above

CCCCCCCCCCCCOC(=O)c1cc(O)c(O)c(O)c1
active: [4] 11.1 µM | [8] 2.92 µM
not listed: [2]
inactive: all other assays above

CCCCCCCCCC=CCC1CC(=O)OC1=O (stereo not drawn)
active: [1] 66.8 µM
not listed: [3] | [10]
inactive: all other assays above

Nc1ccc(O)c(C(=O)O)c1
not listed: [2]
inactive: all other assays above
